Screening data: PubChem BioAssay, National Center for Advancing Translational Sciences (NCATS)
Compounds with a hit are over-represented: about 12% of the library has one in this group of screens.
G9a inh: G9a (human) methyltransferase inhibition. Q96KQ7. G9a H3K9 monomethylation, AlphaScreen, 2 h. Potency, µM (titrated, usually from 102 µM), usual class: inhibitors. 350,000 compounds, 8.8% hits. AID 504332; further: nearly all actives have a fitted effect of over 75% in size
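AlphaScreen read-out: biotin-H3K9 peptide (500 nM) methylation by 20 nM enzyme with 20 uM SAM, 2 h at room temperature after 15 min compound preincubation; anti-monomethyl H3K9 antibody plus donor/acceptor beads, 10 min dark.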
HP1b chromo inh: HP1-beta chromodomain-methylated histone interaction inhibition; P83916; 390,000 compounds, 0.56% hits; AID 540317; Potency, µM (series often up to 114 µM), hits mostly inhibitors; AlphaScreen HP1-beta / biotin-H3K9me3 peptide binding; further: nearly all actives have a fitted effect of over 70% in size
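HP1-beta protein (50 nM final) preincubated 30 min at room temperature with biotinylated H3(1-18)K9me3 peptide (50 nM) in PBS pH 7.4, 0.01% Tween-20, then compound added for 30 min. AlphaScreen streptavidin donor/nickel chelate acceptor beads (10 ug/mL final), 30 min dark, luminescence read.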
JMJD2A Tudor inh: blocks the human JMJD2A Tudor domain | O75164 | AlphaScreen JMJD2A-Tudor / H3K4me3 peptide binding | Potency, µM (doses to about 114 µM), hits mostly inhibitors | 390,000 compounds, 4.4% hits | AID 504339; further: nearly all actives have a fitted effect of over 50% in size
Target sequence (O75164 whole entry, looked up, the tested form may be a part): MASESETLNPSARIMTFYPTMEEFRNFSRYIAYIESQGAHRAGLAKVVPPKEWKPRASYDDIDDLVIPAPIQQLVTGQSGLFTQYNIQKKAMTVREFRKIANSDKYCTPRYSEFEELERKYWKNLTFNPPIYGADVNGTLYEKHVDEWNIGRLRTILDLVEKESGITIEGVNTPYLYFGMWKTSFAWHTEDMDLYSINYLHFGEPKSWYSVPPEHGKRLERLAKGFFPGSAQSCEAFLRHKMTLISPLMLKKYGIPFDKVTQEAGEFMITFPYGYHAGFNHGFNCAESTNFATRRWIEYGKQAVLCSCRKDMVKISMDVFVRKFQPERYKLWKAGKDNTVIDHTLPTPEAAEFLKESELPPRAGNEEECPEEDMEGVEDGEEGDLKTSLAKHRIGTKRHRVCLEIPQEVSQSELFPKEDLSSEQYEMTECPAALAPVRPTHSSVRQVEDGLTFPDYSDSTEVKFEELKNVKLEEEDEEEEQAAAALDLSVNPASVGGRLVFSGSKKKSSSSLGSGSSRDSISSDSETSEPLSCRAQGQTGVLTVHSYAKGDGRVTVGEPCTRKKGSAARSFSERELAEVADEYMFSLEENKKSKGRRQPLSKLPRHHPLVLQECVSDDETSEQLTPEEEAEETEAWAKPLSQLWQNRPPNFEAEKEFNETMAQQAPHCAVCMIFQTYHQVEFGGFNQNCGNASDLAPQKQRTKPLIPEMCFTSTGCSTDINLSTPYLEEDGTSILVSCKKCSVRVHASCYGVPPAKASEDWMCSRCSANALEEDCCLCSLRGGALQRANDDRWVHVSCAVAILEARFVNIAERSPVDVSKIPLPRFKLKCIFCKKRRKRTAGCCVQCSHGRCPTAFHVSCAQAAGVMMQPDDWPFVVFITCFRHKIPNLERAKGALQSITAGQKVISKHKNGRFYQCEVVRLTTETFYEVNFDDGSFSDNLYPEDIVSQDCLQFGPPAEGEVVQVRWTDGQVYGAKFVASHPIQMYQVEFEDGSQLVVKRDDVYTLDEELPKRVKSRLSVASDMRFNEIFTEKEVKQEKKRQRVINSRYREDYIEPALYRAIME
L3MBTL1 inh: inhibitors of human L3MBTL1. Q9Y468. AlphaScreen L3MBTL1–H3K9me1 peptide binding. Potency, µM (titrated, usually from 57.1 µM), most hits filed as inhibitors. 230,000 compounds, 0.66% hits; further: nearly all actives have a fitted effect of over 60% in size
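L3MBTL1 (50 nM) pre-complexed 30 min with biotinylated H3(1-15)K9me1 peptide (75 nM), then compounds added for 30 min at room temperature; AlphaScreen streptavidin donor/nickel chelate acceptor beads (10 ug/mL final) read after 30 min dark incubation.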
BAZ2B inh: BAZ2B (human) inhibition. 360,000 compounds, 4.4% hits. AlphaScreen BAZ2B-H3K14Ac peptide displacement. Potency, µM (doses to about 114 µM), hits mostly inhibitors. Q9UIF8; further: nearly all actives have a fitted effect of over 60% in size
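Complex of BAZ2B and biotin-H3K14Ac (50 nM apiece) forms over 30 min at RT, then faces library compounds up to 110 uM for another 30 min; AlphaScreen beads added, 20 min dark incubation, luminescence read.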
Sfp inh: inhibitors of Bacillus subtilis Sfp phosphopantetheinyl transferase | Q9F4F7 | Biochemical Sfp PPTase activity, qHTS | Potency, µM, most hits filed as inhibitors | 310,000 compounds, 3.5% hits;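 further: the enzyme is Sfp with the accession as filed and its product quenches rhodamine fluorescence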
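Fluorescence-quenching assay: 15 nM Sfp-PPTase preincubated 15 min at room temperature with compound, then 5 uM rhodamine-CoA and 12.5 uM BHQ-2-labelled YbbR peptide added. Fluorescence (ex 525/em 598 nm) read at start and after 30 min; difference gives rate.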
A number is an active result; - = inactive; ? = inconclusive; . = no result shown; [ ] = remark or other dose. The call rests on the fitted dose curve; in most records, active means well fitted curve in the direction sought with a large enough effect; inconclusive means small, poorly fitted or top-dose-only effect, or another doubt; inactive means no such curve, though single readings can be large; an effect the other way counts as inactive or inconclusive.

SMILES | G9a inh | HP1b chromo inh | JMJD2A Tudor inh | L3MBTL1 inh | BAZ2B inh | Sfp inh
COc1ccc(-n2cccc2C=O)cc1 | - | - | - | - | - | -
COC(=O)c1cccc(CN2C(=O)SC(Nc3ccccc3)C2=O)c1 (stereo not given) | 79µM | - | - | ? | - | -
COc1ccc(Cl)cc1NC(=O)C(=O)NCc1ccc(Cl)cc1 | - | - | - | . | - | .
CCOC(=O)c1cc(-c2ccc(OC(F)F)cc2)nc2c1c(=O)[nH]c(=O)n2C | - | - | - | - | - | -
Fc1ccc(COc2ccc(Br)cc2CNCc2ccncc2)cc1 | 50µM | - | ? | - | 50µM | -
COc1cccc(CNCC(=O)Nc2ccc(N3CCOCC3)cc2)c1 | 3.5µM | ? | 25µM | - | 50µM | -
Cc1nn(C)c(C)c1CN(C)C(=O)C1CCC(=O)N(C2CCCCCC2)C1 (stereo not given) | . | - | - | . | - | -
CCN(CC)CCCN1C(=O)C(O)=C(C(=O)c2ccco2)C1c1ccc(C)o1 (stereo not given) | . | - | ? | . | . | .
COc1cc2ncnc(NCc3ccco3)c2cc1OC | ? | - | - | - | - | -
CC(C)=CCSc1nnc([C@@H](NC(=O)OC(C)(C)C)C(C)C)o1 | - | - | - | - | - | -
COc1ccc(-c2c3c([nH]c(=S)c2C#N)CCC3)cc1 | ? | - | 44.7µM | - | - | 22.4µM
O=C(Nc1ccc(Cl)c(Cl)c1)C1C2C=CC3(O2)C1C(=O)N(CCN1CCCCC1)C3C(=O)NC1CCCCC1 (stereo not given) | 45µM | - | - | . | - | -
CC(C)OC(=O)c1ccc(NC(=O)c2cccc(-n3cnnn3)c2)cc1 | -[2.33 µM] | - | - | - | - | .
N=C1C=CC(=C(c2ccc(N)cc2)c2ccc(N)cc2)C=C1 | . | ? | 7.1µM | . | . | .
CCOC(=O)c1ccccc1NC(=O)N(C)CCc1c(C)nn(CC)c1C | -[12.7 µM] | - | - | . | - | .
CCCOc1ccc(N2C(=O)CC(NCCNc3ccc([N+](=O)[O-])cn3)C2=O)cc1 (stereo not given) | 13µM | - | - | - | - | -
COc1cc(CN2CCN(c3cccc(C)c3C)CC2)cc(OC)c1O | ? | - | 1µM | - | 50µM | -
CCC(C)(C)n1nnnc1C(c1cc2cc(OC)c(OC)cc2[nH]c1=O)N1CCc2ccccc21 (stereo not given) | 45µM | - | ? | - | - | -
COc1ccc2o/c(=N\O)c(C(=O)Nc3ccccc3OC)cc2c1 | 1.58µM | - | - | . | - | 50.1µM
COc1ccc2c(c1)CC(C(=O)NCCCN1CCN(c3ccc(F)cc3)CC1)CO2 (stereo not given) | - | - | ? | . | ? | .
OC(COc1ccc(Cl)cc1Cl)Cn1ccnc1 (stereo not given) | - | - | - | . | - | -
COc1ccc(/C=C2\CCCC3C2=NN(C(=O)CSc2ncn[nH]2)C3c2ccc(OC)cc2)cc1 (stereo not given) | - | - | - | - | - | -
CN1C(=O)c2ccccc2Sc2ccc(NC(=O)N3CCN(c4ccc(F)cc4)CC3)cc21 | - | - | - | . | - | .
Cc1c(CCNC(=O)c2ccc(Br)o2)sc2nc(-c3ccc(F)cc3)nn12 | - | - | 50µM | . | - | .
CCOC(=O)c1c(NC(=O)c2cc(-c3cccc(Cl)c3)on2)sc(C(C)=O)c1C | 14.1µM | 70.8µM | - | . | - | .
SMILES | G9a inh | HP1b chromo inh | JMJD2A Tudor inh | L3MBTL1 inh | BAZ2B inh | Sfp inh
COc1ccc(C(O)CNc2ccc(C)cc2)cc1 (stereo not given) | - | - | - | - | ? | -
Cc1cccc(N=NC(=S)NNc2cccc(C)c2)c1 | . | 45µM | 25µM | . | . | .
CCCc1ccc(/C=C2\C(=O)c3ccccc3C(O)=C2C(=O)OCC)cc1 | 5.6µM | . | . | - | 20µM | 2.8µM
CCC1(CC)C(=O)NC(=O)NC1=S | . | - | 50µM | . | . | .
COc1ccccc1/C=C\C(=O)OC[C@@H]1CCCN2CCCC[C@H]12 | . | . | . | . | . | -
CCCC(=O)Nc1ccc(C(N)=O)cc1 | - | - | - | - | - | -
Cc1nn(-c2ccccc2)c(N)c1Sc1ccc([N+](=O)[O-])cc1 | 10µM | ? | ? | - | - | ?
CCn1c(N)c(C(=O)NCCOC)sc1=S | -[12.7 µM] | ? | - | . | - | 56µM
N#Cc1c(N)oc(-c2cccs2)c1-c1cccs1 | 13µM | - | ? | - | - | -
